The target of the first experiment is GABRA1. The experiment in a line: pooled miR-30 sensor sort-seq; sequence = guide strand. Particulars: shRNA.
TACTTGACTGGACAATTCCAGA gave a sensor-assay potency score (higher = more potent) of -1.07. As to TTAGACGTGATCCATCTTCTGC, the sensor-assay potency score (higher = more potent) was -0.591.

Consider TACATCTATTGTATATTCCATA, for which the sensor-assay potency score (higher = more potent) is -0.691. On to TAGCTTGTGAAATTTAGGCAGG, for which the sensor-assay potency score (higher = more potent) was -0.747. On to TATATATCTACAAATGACCTAG, for which the sensor-assay potency score (higher = more potent) amounted to 0.243. Take TTAAATATCTGTTAAACTCTAT: the sensor-assay potency score (higher = more potent) is -0.0161. On to TTGTATAAGCATAACTTCCAAA, for which the sensor-assay potency score (higher = more potent) is -0.726. Same read-out and setting: the figure for TACTGTGGCAAACTCAATCAGA is -0.32; for TTTCTTGTATCTTTGAACCATC it is -0.813. TCTGCTACAACCACTGAGCGTG came in with a sensor-assay potency score (higher = more potent) of -0.543.

Sequence TACAATGAGCAACTGCACCTTT registered a sensor-assay potency score (higher = more potent) of 0.167. TATATCATTGGATAGCAGCTTT: the sensor-assay potency score (higher = more potent) was -0.213.

The next experiment concerns the target GABRB2. The description is as above. Particulars: shRNA.
In the case of TTAAAGCTGAGGGATAACCTGG, the sensor-assay potency score (higher = more potent) was -0.689. On the same count and under the same terms, with TCTGAGTCCATAAAGGACGGTG the figure was -0.531. TTGCGCCACATGTCGTTCCAGA returned a sensor-assay potency score (higher = more potent) of -0.912.

TTAACCAGCGACATATTACTAG came in with a sensor-assay potency score (higher = more potent) of -0.576. TAATCTACAATAGAGAACTGTG gave a sensor-assay potency score (higher = more potent) of -0.184. On the same count and under the same terms, with TTAATCCAGAAGGAGACCCAGG the figure was -0.469; with TTATCGTTCAGGAAATAGGTAT, -0.408. For the sequence TTTCTCTTAAGCTTAAAGCTGA, the sensor-assay potency score (higher = more potent) was -0.0649. On the same count and under the same terms, with TATCTCTCCAGGCTTGTTGAAA the figure was -1.12; with TATTACATTATAGGACAGCCTC, -0.766; with TTTCAGGAGTCTATCCACCGTC, -0.228.

Regarding TTACATTATAGGACAGCCTCTT, the sensor-assay potency score (higher = more potent) is -0.0422. TCTACAATAGAGAACTGTGGAA came in with a sensor-assay potency score (higher = more potent) of -0.939. The same measure, in the same setting: the figure for TTGTTGAAAGTACATTGTCAAG is -1.79; for TAGGCTAGCATTGTGCTTCTGG it is 0.754; for TGAAGCATCGTAATTAATCCAG it is -0.467. As for TTCAGGAGTCTATCCACCGTCT, the sensor-assay potency score (higher = more potent) turned out to be 0.156. On the same count and under the same terms, the figure for TCAGAAACCATATCGATGCTGG is 0.313; for TCATAGGCTAGCATTGTGCTTC it is -0.299. Regarding TACATTATAGGACAGCCTCTTA, the sensor-assay potency score (higher = more potent) is -0.982. With TTTGTAATCTACAATAGAGAAC, the sensor-assay potency score (higher = more potent) was -1.05. Turning to TGAAAGTACATTGTCAAGGTAT, the sensor-assay potency score (higher = more potent) worked out at 0.245.

A further experiment addresses GABRP. Described as above. Particulars: shRNA.
For TATGGTGGCTGTGTAGTCCATG, the sensor-assay potency score (higher = more potent) is -0.102. Consider ATAATCAACAATCCTGCCCATC, for which the sensor-assay potency score (higher = more potent) was -0.969. TTTGAATTGTGAAATAATCAAC yielded a sensor-assay potency score (higher = more potent) of -1.06. TTCATTGTCAAGTCACTGTAGT came in with a sensor-assay potency score (higher = more potent) of 0.147. For TCAAACTGTAAGACCAATCTAG, the sensor-assay potency score (higher = more potent) was found to be 0.125. The sequence AACTTGAACTTGTCGCTGGTTT returned a sensor-assay potency score (higher = more potent) of -0.459.

These data come from the OligoGym collection.
Further: reference of the scale not given here.
